# According to the supplement of paper PMC10849652:
# The full data set covers some 7,900 targets. This sample favours those with a hit. About 0.6% of all pairs of compound and target were hits. Values without a mark were called inactive.
# Columns and labels:
# Assay in all cases: log2 fold change, soluble protein after heating vs DMSO (PISA); higher = thermal stabilisation; K562 cells, 10 uM, 30 min; active = over 0.2 and 3.5 SD of the protein, either way, in both replicates (recomputed)
# [1] = compound: COC1=CC=C(C=C1)CN2C=CC3=C2C=C(C=C3)C(=O)NO
# Method in brief: (§1)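 Aliquots of K562 cells (2×10^6 cells/mL) treated with 10 μM compound for 30 min were heated for 3 min over 48°C-58°C. After pooling and extraction in PBS with 0.5% NP-40 at 4°C, soluble protein from a 21,000xg, 90 min spin was quantified by TMTpro 16plex LC-MS/MS with channel sums equalised. Thermal stability is expressed against control samples, from duplicates, as a log2 fold change.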
# filanesib = compound: CON(C)C(=O)N1N=C(c2cc(F)ccc2F)S[C@@]1(CCCN)c1ccccc1 [filanesib]
# Method in brief: as §1
# zotarolimus = compound: CO[C@H]1C[C@@H]2CC[C@@H](C)[C@@](O)(O2)C(=O)C(=O)N2CCCC[C@H]2C(=O)O[C@H]([C@H](C)C[C@@H]2CC[C@H](n3cnnn3)[C@H](OC)C2)CC(=O)[C@H](C)/C=C(\C)[C@@H](O)[C@@H](OC)C(=O)[C@H](C)C[C@H](C)/C=C/C=C/C=C/1C [zotarolimus]
# Method in brief: as §1
# idasanutlin = compound: COc1cc(C(=O)O)ccc1NC(=O)[C@@H]1N[C@@H](CC(C)(C)C)[C@](C#N)(c2ccc(Cl)cc2F)[C@H]1c1cccc(Cl)c1F [idasanutlin]
# Method in brief: as §1
# alisertib = compound: COc1cc(Nc2ncc3c(n2)-c2ccc(Cl)cc2C(c2c(F)cccc2OC)=NC3)ccc1C(=O)O [alisertib]
# Method in brief: as §1
# [2] = compound: COc1cc2nc(-c3cc(F)ccc3O)nc(N[C@@H]3CNC[C@H]3C(C)(C)O)c2cc1OC
# Method in brief: as §1
# gefitinib = compound: COc1cc2ncnc(Nc3ccc(F)c(Cl)c3)c2cc1OCCCN1CCOCC1 [gefitinib]
# Method in brief: as §1
# [3] = compound: COc1cccc2cc(-c3nc([C@H]4CC[C@H](C(=O)O)CC4)n4ncnc(N)c34)[nH]c12
# Method in brief: as §1
# lapatinib = compound: CS(=O)(=O)CCNCc1ccc(-c2ccc3ncnc(Nc4ccc(OCc5cccc(F)c5)c(Cl)c4)c3c2)o1 [lapatinib]
# Method in brief: as §1
# pictilisib = compound: CS(=O)(=O)N1CCN(Cc2cc3nc(-c4cccc5[nH]ncc45)nc(N4CCOCC4)c3s2)CC1 [pictilisib]
# Method in brief: as §1
# [4] = compound: CS(=O)(=O)c1ccc(-c2cnc(N)c(C(=O)Nc3ccccc3)n2)cc1
# Method in brief: as §1
# crizotinib = compound: C[C@@H](Oc1cc(-c2cnn(C3CCNCC3)c2)cnc1N)c1c(Cl)ccc(F)c1Cl [crizotinib]
# Method in brief: as §1
# [5] = compound: C[C@@H]1COCCN1C2=NC(=NC(=C2)C3(CC3)S(=O)(=O)C)C4=C5C=CNC5=CC=C4
# Method in brief: as §1
# [6] = compound: C[C@H](C1=CC=C(C=C1)C(=O)NC2=C3C=CNC3=NC=C2)N
# Method in brief: as §1
# duvelisib = compound: C[C@H](Nc1ncnc2nc[nH]c12)c1cc2cccc(Cl)c2c(=O)n1-c1ccccc1 [duvelisib]
# Method in brief: as §1
# gandotinib = compound: Cc1cc(Nc2cc(CN3CCOCC3)c3nc(C)c(Cc4ccc(Cl)cc4F)n3n2)n[nH]1 [gandotinib]
# Method in brief: as §1
# tozasertib = compound: Cc1cc(Nc2cc(N3CCN(C)CC3)nc(Sc3ccc(NC(=O)C4CC4)cc3)n2)n[nH]1 [tozasertib]
# Method in brief: as §1
# [7] = compound: Cc1cc(SCc2sc(-c3ccc(C(F)(F)F)cc3)nc2C)ccc1OCC(=O)O
# Method in brief: as §1
# doramapimod = compound: Cc1ccc(-n2nc(C(C)(C)C)cc2NC(=O)Nc2ccc(OCCN3CCOCC3)c3ccccc23)cc1 [doramapimod]
# Method in brief: as §1
# ispinesib = compound: Cc1ccc(C(=O)N(CCCN)[C@@H](c2nc3cc(Cl)ccc3c(=O)n2Cc2ccccc2)C(C)C)cc1 [ispinesib]
# Method in brief: as §1
# Chain of UniProt P25788 (P25788 whole entry, looked up): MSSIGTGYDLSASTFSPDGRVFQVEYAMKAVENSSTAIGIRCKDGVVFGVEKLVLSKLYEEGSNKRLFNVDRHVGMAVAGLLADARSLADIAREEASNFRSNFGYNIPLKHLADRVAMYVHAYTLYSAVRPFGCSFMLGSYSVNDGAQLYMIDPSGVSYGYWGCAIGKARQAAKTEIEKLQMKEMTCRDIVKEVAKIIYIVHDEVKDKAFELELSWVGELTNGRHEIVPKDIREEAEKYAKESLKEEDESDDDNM
# Chain of UniProt Q86TP1 (Q86TP1 whole entry, looked up): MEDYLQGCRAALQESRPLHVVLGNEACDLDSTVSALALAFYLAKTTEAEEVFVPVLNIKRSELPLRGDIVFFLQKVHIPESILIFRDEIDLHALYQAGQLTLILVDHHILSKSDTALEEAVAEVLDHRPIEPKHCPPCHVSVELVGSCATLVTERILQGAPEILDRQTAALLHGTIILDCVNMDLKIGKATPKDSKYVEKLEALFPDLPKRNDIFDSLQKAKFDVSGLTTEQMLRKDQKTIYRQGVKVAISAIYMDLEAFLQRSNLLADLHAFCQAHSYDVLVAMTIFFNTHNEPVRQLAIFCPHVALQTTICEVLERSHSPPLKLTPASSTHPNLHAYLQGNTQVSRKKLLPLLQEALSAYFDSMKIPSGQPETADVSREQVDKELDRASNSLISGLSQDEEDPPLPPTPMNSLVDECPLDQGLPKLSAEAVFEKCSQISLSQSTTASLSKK
# Chain of UniProt O14974 (O14974 whole entry, looked up): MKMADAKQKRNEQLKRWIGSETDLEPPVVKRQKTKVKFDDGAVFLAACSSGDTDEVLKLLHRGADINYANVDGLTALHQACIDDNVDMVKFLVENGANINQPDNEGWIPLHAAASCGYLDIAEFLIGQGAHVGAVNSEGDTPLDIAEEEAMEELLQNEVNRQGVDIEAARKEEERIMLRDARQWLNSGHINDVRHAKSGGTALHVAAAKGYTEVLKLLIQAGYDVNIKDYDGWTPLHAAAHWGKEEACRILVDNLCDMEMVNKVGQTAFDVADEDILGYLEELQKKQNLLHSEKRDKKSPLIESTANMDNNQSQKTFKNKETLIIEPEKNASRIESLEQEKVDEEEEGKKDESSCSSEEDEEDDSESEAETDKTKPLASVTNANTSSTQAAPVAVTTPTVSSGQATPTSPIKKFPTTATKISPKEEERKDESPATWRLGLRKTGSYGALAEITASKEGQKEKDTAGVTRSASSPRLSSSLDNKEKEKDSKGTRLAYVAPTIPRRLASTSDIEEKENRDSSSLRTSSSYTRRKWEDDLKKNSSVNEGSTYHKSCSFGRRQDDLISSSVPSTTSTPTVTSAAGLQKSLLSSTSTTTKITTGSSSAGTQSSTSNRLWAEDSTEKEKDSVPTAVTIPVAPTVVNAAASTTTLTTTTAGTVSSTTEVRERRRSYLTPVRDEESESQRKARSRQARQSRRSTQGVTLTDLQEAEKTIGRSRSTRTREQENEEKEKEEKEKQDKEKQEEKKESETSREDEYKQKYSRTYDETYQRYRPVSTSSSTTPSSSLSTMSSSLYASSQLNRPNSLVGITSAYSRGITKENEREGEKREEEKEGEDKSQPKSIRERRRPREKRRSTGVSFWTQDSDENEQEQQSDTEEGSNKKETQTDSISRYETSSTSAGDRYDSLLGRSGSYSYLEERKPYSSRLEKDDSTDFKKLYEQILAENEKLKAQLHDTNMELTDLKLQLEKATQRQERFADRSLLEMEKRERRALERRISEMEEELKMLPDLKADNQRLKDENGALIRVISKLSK
# Chain of UniProt Q8IWE5 (Q8IWE5 whole entry, looked up): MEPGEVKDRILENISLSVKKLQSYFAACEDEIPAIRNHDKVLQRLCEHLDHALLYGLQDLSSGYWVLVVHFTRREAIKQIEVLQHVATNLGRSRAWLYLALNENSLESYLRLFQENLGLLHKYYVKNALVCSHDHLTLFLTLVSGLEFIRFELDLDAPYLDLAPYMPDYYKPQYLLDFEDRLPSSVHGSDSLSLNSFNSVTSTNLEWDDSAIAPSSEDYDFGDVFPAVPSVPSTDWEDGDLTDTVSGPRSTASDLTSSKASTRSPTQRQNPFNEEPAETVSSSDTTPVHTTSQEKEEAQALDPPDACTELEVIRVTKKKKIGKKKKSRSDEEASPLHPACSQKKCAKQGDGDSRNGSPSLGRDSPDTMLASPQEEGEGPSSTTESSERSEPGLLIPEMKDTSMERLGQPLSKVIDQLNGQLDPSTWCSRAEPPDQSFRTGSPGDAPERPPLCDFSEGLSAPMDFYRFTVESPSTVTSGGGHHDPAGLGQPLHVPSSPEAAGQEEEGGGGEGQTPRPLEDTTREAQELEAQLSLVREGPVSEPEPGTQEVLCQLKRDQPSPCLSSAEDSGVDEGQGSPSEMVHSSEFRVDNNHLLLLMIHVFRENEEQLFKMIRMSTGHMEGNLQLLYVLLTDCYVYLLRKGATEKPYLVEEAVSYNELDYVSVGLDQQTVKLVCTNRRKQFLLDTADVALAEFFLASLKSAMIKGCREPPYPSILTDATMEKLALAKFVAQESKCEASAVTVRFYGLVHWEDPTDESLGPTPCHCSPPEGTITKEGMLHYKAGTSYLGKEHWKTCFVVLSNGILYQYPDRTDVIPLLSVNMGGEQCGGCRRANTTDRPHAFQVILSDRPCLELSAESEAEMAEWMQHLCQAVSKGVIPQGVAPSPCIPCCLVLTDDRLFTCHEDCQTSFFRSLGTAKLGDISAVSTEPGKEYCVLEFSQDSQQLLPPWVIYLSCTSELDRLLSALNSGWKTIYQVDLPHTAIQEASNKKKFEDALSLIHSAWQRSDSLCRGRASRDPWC
# Chain of UniProt Q8NBL1 (Q8NBL1 whole entry, looked up): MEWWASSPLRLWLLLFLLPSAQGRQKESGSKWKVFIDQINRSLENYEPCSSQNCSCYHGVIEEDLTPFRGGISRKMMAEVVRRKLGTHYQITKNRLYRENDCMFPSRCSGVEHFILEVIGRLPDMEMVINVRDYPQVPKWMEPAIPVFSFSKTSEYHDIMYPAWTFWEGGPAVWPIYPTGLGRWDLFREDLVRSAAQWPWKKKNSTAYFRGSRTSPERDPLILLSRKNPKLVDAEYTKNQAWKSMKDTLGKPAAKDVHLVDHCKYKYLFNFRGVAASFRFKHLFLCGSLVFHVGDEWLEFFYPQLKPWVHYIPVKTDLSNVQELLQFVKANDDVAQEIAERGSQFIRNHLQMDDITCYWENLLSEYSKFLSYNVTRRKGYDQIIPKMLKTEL
# Chain of UniProt Q8NHP8 (Q8NHP8 whole entry, looked up): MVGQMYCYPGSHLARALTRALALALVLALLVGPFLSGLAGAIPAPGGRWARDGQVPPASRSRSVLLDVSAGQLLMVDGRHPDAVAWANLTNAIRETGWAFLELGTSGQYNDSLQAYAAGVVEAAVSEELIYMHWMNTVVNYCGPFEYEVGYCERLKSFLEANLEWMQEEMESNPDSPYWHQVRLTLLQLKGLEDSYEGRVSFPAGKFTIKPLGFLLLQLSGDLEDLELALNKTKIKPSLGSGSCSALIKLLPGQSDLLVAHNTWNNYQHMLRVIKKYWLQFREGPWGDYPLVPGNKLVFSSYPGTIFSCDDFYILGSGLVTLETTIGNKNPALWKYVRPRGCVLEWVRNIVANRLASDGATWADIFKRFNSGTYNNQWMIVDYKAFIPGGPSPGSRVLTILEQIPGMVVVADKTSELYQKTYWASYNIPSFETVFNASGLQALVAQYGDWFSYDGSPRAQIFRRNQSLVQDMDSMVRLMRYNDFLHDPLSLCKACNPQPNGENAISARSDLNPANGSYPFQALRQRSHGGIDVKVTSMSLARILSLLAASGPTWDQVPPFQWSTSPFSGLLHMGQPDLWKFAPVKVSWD
# Chain of UniProt P50897 (P50897 whole entry, looked up): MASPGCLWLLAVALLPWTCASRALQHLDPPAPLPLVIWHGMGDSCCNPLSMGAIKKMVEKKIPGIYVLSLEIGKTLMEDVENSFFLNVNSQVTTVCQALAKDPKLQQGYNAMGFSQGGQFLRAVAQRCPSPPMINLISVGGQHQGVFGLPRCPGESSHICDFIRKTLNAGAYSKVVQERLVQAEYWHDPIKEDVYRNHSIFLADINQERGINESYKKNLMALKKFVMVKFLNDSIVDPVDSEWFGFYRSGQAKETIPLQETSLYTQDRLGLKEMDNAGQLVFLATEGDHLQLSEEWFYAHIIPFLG
# Chain of UniProt Q15366 (Q15366 whole entry, looked up): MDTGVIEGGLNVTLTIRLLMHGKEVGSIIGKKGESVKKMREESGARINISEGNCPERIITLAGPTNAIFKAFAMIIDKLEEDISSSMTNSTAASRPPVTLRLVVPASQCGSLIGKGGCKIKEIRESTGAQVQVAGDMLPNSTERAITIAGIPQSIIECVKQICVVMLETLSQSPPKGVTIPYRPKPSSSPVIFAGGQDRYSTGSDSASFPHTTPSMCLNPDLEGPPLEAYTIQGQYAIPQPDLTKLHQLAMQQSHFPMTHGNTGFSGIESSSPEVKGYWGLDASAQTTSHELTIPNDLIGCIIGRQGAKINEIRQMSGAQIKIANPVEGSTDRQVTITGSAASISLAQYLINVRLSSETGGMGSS
# Chain of UniProt O60678 (O60678 whole entry, looked up): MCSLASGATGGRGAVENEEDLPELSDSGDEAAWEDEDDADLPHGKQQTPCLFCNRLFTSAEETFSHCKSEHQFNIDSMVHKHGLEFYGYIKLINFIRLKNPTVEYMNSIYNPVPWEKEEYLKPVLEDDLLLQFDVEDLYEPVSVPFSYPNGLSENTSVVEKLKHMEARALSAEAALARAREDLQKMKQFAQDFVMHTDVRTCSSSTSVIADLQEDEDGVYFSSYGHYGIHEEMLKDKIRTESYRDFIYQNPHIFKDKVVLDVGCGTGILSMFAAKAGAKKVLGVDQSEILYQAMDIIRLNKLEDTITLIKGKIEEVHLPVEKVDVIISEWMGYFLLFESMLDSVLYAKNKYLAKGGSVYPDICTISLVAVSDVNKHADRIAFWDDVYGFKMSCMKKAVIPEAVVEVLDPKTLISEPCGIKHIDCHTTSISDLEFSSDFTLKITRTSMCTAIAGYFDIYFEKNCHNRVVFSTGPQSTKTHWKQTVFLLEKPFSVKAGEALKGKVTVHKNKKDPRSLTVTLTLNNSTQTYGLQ
Target,log2 fold change [1],log2 fold change (filanesib),log2 fold change (zotarolimus),log2 fold change (idasanutlin),log2 fold change (alisertib),log2 fold change [2],log2 fold change (gefitinib),log2 fold change [3],log2 fold change (lapatinib),log2 fold change (pictilisib),log2 fold change [4],log2 fold change (crizotinib),log2 fold change [5],log2 fold change [6],log2 fold change (duvelisib),log2 fold change (gandotinib),log2 fold change (tozasertib),log2 fold change [7],log2 fold change (doramapimod),log2 fold change (ispinesib)
PTPMT1 (UniProt Q8WUK0),-0.084,-0.26,-0.027,-0.002,0.006,-0.327 (active),-0.021,0.034,-0.064,0.02,0.086,-0.546 (active),0.039,-0.026,0.118,-0.125,-0.001,0.109,-0.036,-0.429 (active)
PPP1R12A (UniProt O14974),0.003,0.064,0.048,0.041,0.028,-0.658 (active),0.009,-0.006,0.036,0.005,-0.054,-0.351,-0.039,-0.885 (active),0.065,0.021,0.011,0.029,-0.054,-0.1
PRUNE1 (UniProt Q86TP1),-0.083,-0.047,0.026,0.023,0.091,0.059,0.006,-0.007,-0.038,0.072,-0.011,-0.064,-0.002,-0.026,-0.047,-0.071,0.097,0.056,0.008,-0.018
PDE4DIP isoform 4 (UniProt Q5VU43),0.113,-0.057,-0.046,0.055,-0.102,0.024,0.024,-0.022,-0.005,0.042,-0.007,0.02,0.134,-0.002,0.072,0.106,-0.011,0.008,0.01,-0.073
PDCD6IP (UniProt Q8WUM4),0.105,-0.022,0.079,-0.018,0.045,0.022,0.06,-0.118,-0.04,0.009,0.078,-0.177,0.067,0.077,0.026,-0.117,0.085,0.17,-0.042,-0.14
PCBP2 isoform 3 (UniProt Q15366),0.138,-0.031,0.048,-0.064,0.012,-0.092,0.011,0.002,0.003,-0.013,-0.036,-0.018,0.06,-0.031,-0.006,-0.065,0.056,0.072,-0.008,0.005
PLEKHM2 (UniProt Q8IWE5),0.007,-0.09,0.053,-0.083,0.044,-0.041,0.075,-0.041,0.084,0.011,0.023,-0.162,0.02,-0.047,0.044,-0.06,0.144,0.04,0.064,-0.02
PRMT3 (UniProt O60678),0.026,-0.099,0.008,-0.017,-0.005,0.098,-0.122,-0.111,0.013,0.048,-0.067,-0.137,-0.002,-0.058,-0.028,-0.156,0.002,0.111,-0.037,-0.02
PITRM1 isoform 2 (UniProt Q5JRX3),-0.097,-0.229 (active),0.124,-0.047,-0.009,-0.026,0.137,0.035,-0.04,-0.032,-0.042,0.01,0.094,-0.023,0.072,0.038,-0.029,0,-0.014,-0.38 (active)
PPM1G (UniProt O15355),-0.011,0.014,0.028,0.066,0.019,0.081,0.044,-0.089,-0.052,0.093,0.114,-0.028,0.045,-0.083,0.044,-0.026,0.081,0.171,-0.008,-0.055
PLBD2 (UniProt Q8NHP8),-0.069,-0.015,-0.029,-0.012,-0.048,-0.007,0.018,0.041,-0.008,0.027,0.014,-0.07,0.044,-0.008,0.045,0.003,0.015,-0.028,0.022,-0.088
POGLUT1 (UniProt Q8NBL1),-0.086,0.076,-0.004,0.114,-0.051,0.035,-0.046,-0.132,0.036,-0.099,0.064,0.059,0,0.241,-0.021,-0.011,0.004,0.037,0.029,0.087
PSMA3 (UniProt P25788),0.015,0.034,0.044,0.019,-0.04,-0.079,-0.025,-0.003,0.062,-0.053,0.011,0.052,-0.012,-0.117,-0.074,0.054,0.046,0.007,0.018,-0.002
PPT1 (UniProt P50897),0.021,-0.241 (active),-0.043,0.005,-0.041,-0.041,-0.03,0.074,-0.038,0.052,0.022,-0.57 (active),-0.008,-0.029,0.023,-0.018,-0.012,0.023,-0.004,-0.394 (active)
PARN (UniProt O95453),0.001,-0.015,-0.009,-0.028,0.001,0.051,-0.009,0.04,-0.028,-0.036,0.028,-0.095,0.125,-0.025,0.048,-0.127,0.024,0.069,-0.037,-0.021
PEX11B (UniProt O96011),0.021,-0.038,-0.009,-0.076,-0.071,-0.063,-0.037,0.019,0.023,0.004,-0.042,0.02,0.148,-0.012,0.081,-0.073,0.065,0.014,0.002,0.07
